Measured values taken from PubChem BioAssay.
Measured potencies and affinities stand elsewhere. Active and inactive are the calls of the source.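 Rule for the calls: active = fitted dose curve reaches 40% lysis signal rise at or below the highest valid concentration tested for that sample; inconclusive = flat fit between 30% and 70%, or poor curve fit; inactive = signal falls, stays flat within 30%, or no crossing.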

Experiment: inducers of Cryptococcus neoformans cell lysis, dose response, AK release luminescence, cherry-picks (AID 687000);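 note: luminescent detection of adenylate kinase leaking from lysed yeast; 0% = median neutral control signal and 100% = double that signal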
Conditions: C. neoformans lysis, adenylate kinase release luminescence, 4 h, 100% = twice the neutral-control signal; series mostly up to 15 µM; lysis activity: at the top concentration

Lysis activity, inactive:
O=C([C@@H]1[C@@H](CO)[C@@H]2Cn3c(cccc3=O)[C@H]1N2Cc1cccc(Cl)c1)N1CCOCC1 42.2%
CC(=O)NC[C@H]1[C@@H](c2ccc(C3=CCCC3)cc2)[C@@H](CO)N1C(=O)NC(C)C 5.44%
CCC(C)(C(=O)NC1CCCC1)N(C(C)=O)c1ccc(C)cc1 (stereo unspecified) 26.2%
CC(C)NC(=O)N(C)C[C@@H]1OCCCC[C@@H](C)Oc2ccc(NC(=O)c3ccccc3)cc2C(=O)N([C@H](C)CO)C[C@H]1C 25%
Cc1noc(C)c1NC(=O)N(C)C[C@@H]1Oc2ccc(NC(=O)C3CC3)cc2CC(=O)N([C@H](C)CO)C[C@@H]1C 13.4%
CCCN(C)C[C@@H]1OCCCC[C@H](C)Oc2ccc(NS(=O)(=O)c3ccc(C)cc3)cc2C(=O)N([C@H](C)CO)C[C@@H]1C -6.78%
COCC(=O)Nc1ccc2c(c1)OC[C@@H](C)N(C(=O)Cc1cccnc1)C[C@H](C)[C@@H](OC)CN(C)C2=O -10.4%
C[C@@H]1CCCCO[C@@H](CN(C)Cc2ccncc2)[C@@H](C)CN([C@@H](C)CO)C(=O)c2cc(NC(=O)c3ccncc3)ccc2O1 6.72%
Cc1ccc(NC(=O)C2(C)CCCN2CC(C)C)cc1C (stereo unspecified) -8.18% [at 26 µM]
COCCNC(=O)C[C@@H]1CC[C@H]2[C@@H](COC[C@H](O)CN2Cc2cccc(-c3ccncc3)c2)O1 11.7%
O=S(=O)(NC[C@@H]1[C@@H](c2ccccc2)[C@H](CO)N1CC1CC1)c1ccccc1 0.36%
C[C@H]1CN([C@@H](C)CO)C(=O)Cc2cc(NS(=O)(=O)c3ccc(F)cc3)ccc2O[C@@H]1CN(C)S(=O)(=O)c1ccc(F)cc1 1.39% [at 16 µM]
C[C@H]1CCCCO[C@H](CN(C)S(=O)(=O)c2ccc(Cl)cc2)[C@@H](C)CN([C@@H](C)CO)C(=O)c2cc(NS(=O)(=O)c3cccs3)ccc2O1 -11.3%
CNC[C@@H]1Oc2cc(Br)ccc2S(=O)(=O)N([C@H](C)CO)C[C@H]1C -8.34%
C[C@@H]1CN([C@@H](C)CO)C(=O)c2cc(-c3ccc(C#N)cc3)cnc2O[C@@H]1CN(C)C(=O)Nc1ccc(F)cc1 0.531%
CC(C)NC(=O)Nc1ccc2c(c1)C(=O)N([C@@H](C)CO)C[C@@H](C)[C@@H](CN(C)C(=O)c1ccncc1)OCCCC[C@@H](C)O2 5.46%
O=C(NC1CCCCC1)N[C@H]1C=C[C@@H](CC(=O)N2CCOCC2)O[C@H]1CO 14.5%
CC(C)NC(=O)N(C)C[C@H]1Oc2c(NC(=O)C3CCCCC3)cccc2C(=O)N([C@H](C)CO)C[C@H]1C 0.7%
O=C(NC[C@@H]1[C@H](c2ccccc2)[C@@H](CO)N1C(=O)Cc1cccnc1)C1CCC1 -0.015%
CC(=O)N1[C@@H]2CN(S(=O)(=O)c3ccccc3F)c3ccccc3[C@@H]2[C@@H]1CO -0.157%
C[C@@H]1CN([C@@H](C)CO)C(=O)c2cc(NC(=O)C3CCCCC3)ccc2O[C@@H](C)CCCCO[C@@H]1CN(C)C(=O)NC1CCCCC1 -6.48%
C[C@@H]1CN([C@@H](C)CO)C(=O)c2cc(NS(=O)(=O)c3cn(C)cn3)ccc2O[C@@H](C)CCCCO[C@H]1CN(C)C 0.671%
COc1ccccc1-c1ccc2c(c1)O[C@@H](CN(C)C(=O)c1cccnc1)[C@H](C)CN([C@@H](C)CO)S2(=O)=O 10.1%
CCC(C)(C(=O)Nc1ccccc1C)N(C(=O)CNC(C)=O)c1ccc(C)cc1 (stereo unspecified) -14.4%
C[C@H]1CN([C@@H](C)CO)C(=O)c2cc(-c3cncnc3)cnc2O[C@H]1CN(C)C(=O)c1ccccc1F 5.35%
COCC(=O)N1C[C@H](C)[C@@H](OC)CN(C)C(=O)c2ccc(NS(C)(=O)=O)cc2OC[C@@H]1C -17.1%
C[C@H](CO)N1C[C@H](C)[C@@H](CN(C)C(=O)Nc2cccc3ccccc23)Oc2c(cccc2N(C)C)C1=O -12.4%
Cc1ccc(S(=O)(=O)N(C)C[C@@H]2Oc3ncc(Br)cc3C(=O)N([C@@H](C)CO)C[C@H]2C)cc1 -16.8%
CCCNC(=O)C[C@H]1C[C@H]2c3cc(NC(=O)Nc4ccc(OC)cc4)ccc3O[C@H]2[C@@H](CO)O1 17.6%
C[C@H]1CN([C@@H](C)CO)C(=O)Cc2cc(NS(=O)(=O)c3ccc(F)cc3)ccc2O[C@H]1CN(C)S(=O)(=O)c1ccc(F)cc1 -12.4%
CC(C)NC(=O)N1CC[C@@H]2[C@@H](CO)N(C)c3ccc(-c4cccc(F)c4)cc3[C@@H]21 -1.95% [at 13.5 µM]
